For some of these results: Entries with a potency or affinity are not part of this list.
Legend:
Design in all cases: scale not given: direction of the effect not stated beside the values
[1] = target: Protein translocase subunit SecA (Escherichia coli (strain K12)) (UniProt P10408); assay: Assay to Identify E. coli SecA ATPase Inhibitors; assay type: functional; details: 30 µM
[2] = target: T1, Ubiquitin-activating enzyme e1, putative (Leishmania donovani (strain BPK282A1)) (UniProt E9BSI1); assay: Leishmania donovani Ubiquitin Activating Enzyme (LdE1); assay type: functional; details: 30 µM
T1 sequence (whole entry): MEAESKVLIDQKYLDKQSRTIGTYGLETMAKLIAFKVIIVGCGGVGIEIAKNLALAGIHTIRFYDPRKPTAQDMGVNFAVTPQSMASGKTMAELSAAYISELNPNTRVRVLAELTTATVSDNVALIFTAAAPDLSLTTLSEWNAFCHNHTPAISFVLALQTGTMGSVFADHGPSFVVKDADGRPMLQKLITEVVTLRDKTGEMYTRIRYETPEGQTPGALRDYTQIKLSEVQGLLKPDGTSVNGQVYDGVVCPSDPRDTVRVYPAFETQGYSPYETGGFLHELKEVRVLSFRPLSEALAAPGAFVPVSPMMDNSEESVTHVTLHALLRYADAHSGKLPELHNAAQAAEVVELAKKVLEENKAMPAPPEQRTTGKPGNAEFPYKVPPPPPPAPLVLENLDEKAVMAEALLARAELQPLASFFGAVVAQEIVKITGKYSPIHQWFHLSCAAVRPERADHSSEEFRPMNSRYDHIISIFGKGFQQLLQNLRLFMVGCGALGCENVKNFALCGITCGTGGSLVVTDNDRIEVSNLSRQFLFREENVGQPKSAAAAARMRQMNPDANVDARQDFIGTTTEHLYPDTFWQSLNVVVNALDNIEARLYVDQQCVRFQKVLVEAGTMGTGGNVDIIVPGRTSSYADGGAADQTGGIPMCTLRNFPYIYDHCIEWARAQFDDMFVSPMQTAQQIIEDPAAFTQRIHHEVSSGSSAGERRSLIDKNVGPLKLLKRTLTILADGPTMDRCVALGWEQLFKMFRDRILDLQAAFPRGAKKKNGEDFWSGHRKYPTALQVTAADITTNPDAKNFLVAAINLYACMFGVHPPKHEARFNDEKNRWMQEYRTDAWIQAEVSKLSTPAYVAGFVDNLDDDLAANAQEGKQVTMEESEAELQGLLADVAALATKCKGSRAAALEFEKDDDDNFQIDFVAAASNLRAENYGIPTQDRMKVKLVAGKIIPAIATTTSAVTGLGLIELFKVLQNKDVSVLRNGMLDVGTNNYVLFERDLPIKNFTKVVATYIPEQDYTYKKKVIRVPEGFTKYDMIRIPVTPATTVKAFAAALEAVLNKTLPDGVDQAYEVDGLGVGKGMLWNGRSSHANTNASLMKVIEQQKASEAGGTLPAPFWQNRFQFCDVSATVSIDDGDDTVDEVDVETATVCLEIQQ

[3] = target: AMP-activated protein kinase, AMPK (Homo sapiens) (UniProt P54646+O43741+P54619+Q9UGJ0+Q9Y478+Q13131+Q9UGI9); assay: AMP-dependent Kinase enzyme assay. An in vitro enzyme assay that detects ADP turnover that is directly proportional to AMPK activity. This uses naive AMPK that is activated during the assay with MK-8722; assay type: functional; details: 30 µM
[4] = target: Sialic acid-binding Ig-like lectin 9 (Homo sapiens) (UniProt Q9Y336); assay: Hs-Siglec9 ALPHAscreen SOP 20170721; details: 10 µM
Trypanosoma cruzi = assay: Trypanosoma cruzi phosphomannomutase and mannose-1-phosphate guanylyltransferase assay; assay type: functional; details: 10 µM
[5] = target: T2, Arginase-2, mitochondrial (Homo sapiens) (UniProt P78540); assay: in vitro enzyme assay to detect the production of urea directly proportional to the activity of Arginase II; assay type: functional; details: 33.3 µM; further: in the data most compounds retested in dose-response had high values
T2 sequence (whole entry): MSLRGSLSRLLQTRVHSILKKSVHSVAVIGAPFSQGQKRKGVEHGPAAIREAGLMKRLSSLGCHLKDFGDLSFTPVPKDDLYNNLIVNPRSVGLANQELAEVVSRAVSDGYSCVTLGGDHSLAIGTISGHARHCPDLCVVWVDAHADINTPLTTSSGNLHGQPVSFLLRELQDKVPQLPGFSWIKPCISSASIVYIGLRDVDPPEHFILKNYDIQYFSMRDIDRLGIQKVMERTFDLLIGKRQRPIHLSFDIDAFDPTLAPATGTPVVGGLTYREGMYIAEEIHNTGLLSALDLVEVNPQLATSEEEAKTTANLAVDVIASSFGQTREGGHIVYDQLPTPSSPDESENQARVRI

[6] = target: T3, Proteasome subunit beta (Trypanosoma cruzi) (UniProt O96673); assay: Trypanosoma cruzi proteasome chymotrypsin-like activity (TcProtChymo) assay.; further: in the data most compounds retested in dose-response had high values; assay type: functional; details: 9.37 µM
T3 sequence (whole entry): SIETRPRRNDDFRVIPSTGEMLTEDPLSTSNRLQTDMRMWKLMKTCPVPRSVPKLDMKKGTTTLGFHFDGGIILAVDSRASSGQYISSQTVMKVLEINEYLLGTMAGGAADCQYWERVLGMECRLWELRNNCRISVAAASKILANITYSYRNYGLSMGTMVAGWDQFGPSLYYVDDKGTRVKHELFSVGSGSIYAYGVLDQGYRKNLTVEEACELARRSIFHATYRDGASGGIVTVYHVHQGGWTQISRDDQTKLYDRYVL

Homo sapiens = species on record: Homo sapiens; assay: To identify inhibition of the IFN signalling (Jak-Stat) pathway via expression of an eGFP reporter gene under the control of an IFN-stimulated response element (ISRE) containing MxA promoter.; assay type: functional; details: 30 µM
[7] = target: T4, Tyrosyl-tRNA synthetase, putative (Trypanosoma cruzi (strain CL Brener)) (UniProt Q4DSP6); assay: Trypanosoma cruzi tyrosyl tRNA synthetase (TcYRS) _High Tyrosine SOP; assay type: functional; details: 30 µM; further: in the data most compounds retested in dose-response had high values
T4 sequence (whole entry): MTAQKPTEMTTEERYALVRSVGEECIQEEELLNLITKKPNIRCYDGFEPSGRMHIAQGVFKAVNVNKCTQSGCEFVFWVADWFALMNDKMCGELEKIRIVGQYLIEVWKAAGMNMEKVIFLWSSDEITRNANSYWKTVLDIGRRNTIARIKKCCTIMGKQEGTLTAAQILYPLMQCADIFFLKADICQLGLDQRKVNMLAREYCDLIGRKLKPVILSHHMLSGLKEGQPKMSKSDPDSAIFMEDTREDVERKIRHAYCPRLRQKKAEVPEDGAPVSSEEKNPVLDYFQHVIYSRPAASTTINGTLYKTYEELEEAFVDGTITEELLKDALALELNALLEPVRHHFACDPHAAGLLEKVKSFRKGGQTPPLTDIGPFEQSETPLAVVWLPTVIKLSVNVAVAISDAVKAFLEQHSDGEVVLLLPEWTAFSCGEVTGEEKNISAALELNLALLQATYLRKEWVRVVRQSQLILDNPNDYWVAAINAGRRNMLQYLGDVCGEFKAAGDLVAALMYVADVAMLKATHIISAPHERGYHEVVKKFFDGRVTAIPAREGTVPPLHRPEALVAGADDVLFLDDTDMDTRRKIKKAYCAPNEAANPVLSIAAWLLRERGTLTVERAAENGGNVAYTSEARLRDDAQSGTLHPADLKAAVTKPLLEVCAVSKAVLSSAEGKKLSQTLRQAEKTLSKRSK

[8] = target: T4, Tyrosyl-tRNA synthetase, putative (Trypanosoma cruzi (strain CL Brener)); assay: Trypanosoma cruzi tyrosyl tRNA synthetase (TcYRS) SOP; assay type: functional; details: 30 µM
[9] = target: Chromo domain-containing protein 1 (Saccharomyces cerevisiae (strain ATCC 204508 / S288c) (Baker's yeast)) (UniProt P32657); assay: ScCHD-1 Enzyme Inhibition Assay; assay type: functional; details: 30 µM; further: in the data most compounds retested in dose-response had high values
Chain of Chromo domain-containing protein 1 (Saccharomyces cerevisiae (strain ATCC 204508 / S288c) (Baker's yeast)) (P32657 whole entry, the tested form may be a part): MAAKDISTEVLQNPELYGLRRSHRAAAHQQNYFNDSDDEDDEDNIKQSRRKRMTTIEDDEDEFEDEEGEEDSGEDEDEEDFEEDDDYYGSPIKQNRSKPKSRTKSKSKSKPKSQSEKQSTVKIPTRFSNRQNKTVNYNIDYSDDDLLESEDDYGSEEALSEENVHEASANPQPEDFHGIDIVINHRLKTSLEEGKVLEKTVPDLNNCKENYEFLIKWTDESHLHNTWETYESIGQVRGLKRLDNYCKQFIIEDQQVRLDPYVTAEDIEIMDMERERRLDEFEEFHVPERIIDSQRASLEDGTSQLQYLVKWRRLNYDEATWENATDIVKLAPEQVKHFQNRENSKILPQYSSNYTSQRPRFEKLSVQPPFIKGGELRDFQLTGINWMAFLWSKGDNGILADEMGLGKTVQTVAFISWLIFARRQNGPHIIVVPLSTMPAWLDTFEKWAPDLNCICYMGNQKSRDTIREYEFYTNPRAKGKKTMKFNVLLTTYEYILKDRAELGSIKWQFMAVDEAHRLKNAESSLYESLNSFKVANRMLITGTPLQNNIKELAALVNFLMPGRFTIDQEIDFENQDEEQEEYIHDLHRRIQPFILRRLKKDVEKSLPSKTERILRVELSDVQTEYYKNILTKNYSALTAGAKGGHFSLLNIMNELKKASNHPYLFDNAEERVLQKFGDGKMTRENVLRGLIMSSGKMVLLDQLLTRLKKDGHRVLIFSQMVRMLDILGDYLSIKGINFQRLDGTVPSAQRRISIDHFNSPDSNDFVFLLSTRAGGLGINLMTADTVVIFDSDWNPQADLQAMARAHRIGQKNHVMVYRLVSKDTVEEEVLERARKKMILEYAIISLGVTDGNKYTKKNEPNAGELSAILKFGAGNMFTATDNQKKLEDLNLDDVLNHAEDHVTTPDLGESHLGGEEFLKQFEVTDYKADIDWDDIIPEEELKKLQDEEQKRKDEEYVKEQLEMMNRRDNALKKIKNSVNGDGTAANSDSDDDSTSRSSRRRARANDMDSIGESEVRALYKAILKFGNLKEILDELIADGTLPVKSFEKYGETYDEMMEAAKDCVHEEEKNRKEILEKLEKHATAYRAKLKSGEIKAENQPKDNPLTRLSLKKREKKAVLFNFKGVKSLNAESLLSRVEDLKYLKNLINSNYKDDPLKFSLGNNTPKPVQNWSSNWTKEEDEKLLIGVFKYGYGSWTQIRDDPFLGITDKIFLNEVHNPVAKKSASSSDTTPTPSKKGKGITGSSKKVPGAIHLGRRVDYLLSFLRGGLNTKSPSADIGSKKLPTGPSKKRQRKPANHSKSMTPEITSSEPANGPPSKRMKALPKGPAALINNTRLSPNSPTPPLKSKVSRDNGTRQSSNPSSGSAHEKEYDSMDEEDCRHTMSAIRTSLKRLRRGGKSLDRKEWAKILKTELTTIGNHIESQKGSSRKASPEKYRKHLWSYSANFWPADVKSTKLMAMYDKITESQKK

Chain of Protein translocase subunit SecA (Escherichia coli (strain K12)) (P10408 whole entry): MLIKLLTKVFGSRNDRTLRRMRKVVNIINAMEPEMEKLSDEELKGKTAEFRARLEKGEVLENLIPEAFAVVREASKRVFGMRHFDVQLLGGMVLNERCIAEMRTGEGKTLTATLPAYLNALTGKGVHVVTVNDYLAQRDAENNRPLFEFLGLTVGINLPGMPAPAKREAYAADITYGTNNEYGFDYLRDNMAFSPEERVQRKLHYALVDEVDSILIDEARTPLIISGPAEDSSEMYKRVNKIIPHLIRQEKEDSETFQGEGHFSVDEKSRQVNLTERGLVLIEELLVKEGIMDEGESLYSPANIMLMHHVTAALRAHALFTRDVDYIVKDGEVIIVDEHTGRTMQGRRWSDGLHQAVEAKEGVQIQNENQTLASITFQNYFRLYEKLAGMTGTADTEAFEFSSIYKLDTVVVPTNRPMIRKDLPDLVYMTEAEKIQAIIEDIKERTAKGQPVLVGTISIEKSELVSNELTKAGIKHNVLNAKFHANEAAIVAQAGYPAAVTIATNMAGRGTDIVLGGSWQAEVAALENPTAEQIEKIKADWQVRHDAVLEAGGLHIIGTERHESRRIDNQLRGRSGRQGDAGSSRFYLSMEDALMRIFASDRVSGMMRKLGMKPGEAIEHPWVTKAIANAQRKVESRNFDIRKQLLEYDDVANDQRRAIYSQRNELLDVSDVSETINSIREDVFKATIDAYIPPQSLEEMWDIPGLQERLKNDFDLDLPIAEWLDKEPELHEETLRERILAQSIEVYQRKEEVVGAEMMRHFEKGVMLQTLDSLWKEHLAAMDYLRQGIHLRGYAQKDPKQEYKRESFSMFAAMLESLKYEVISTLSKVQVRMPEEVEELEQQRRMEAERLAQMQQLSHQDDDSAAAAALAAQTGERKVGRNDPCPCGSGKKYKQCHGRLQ
Chain of Sialic acid-binding Ig-like lectin 9 (Homo sapiens) (Q9Y336 whole entry): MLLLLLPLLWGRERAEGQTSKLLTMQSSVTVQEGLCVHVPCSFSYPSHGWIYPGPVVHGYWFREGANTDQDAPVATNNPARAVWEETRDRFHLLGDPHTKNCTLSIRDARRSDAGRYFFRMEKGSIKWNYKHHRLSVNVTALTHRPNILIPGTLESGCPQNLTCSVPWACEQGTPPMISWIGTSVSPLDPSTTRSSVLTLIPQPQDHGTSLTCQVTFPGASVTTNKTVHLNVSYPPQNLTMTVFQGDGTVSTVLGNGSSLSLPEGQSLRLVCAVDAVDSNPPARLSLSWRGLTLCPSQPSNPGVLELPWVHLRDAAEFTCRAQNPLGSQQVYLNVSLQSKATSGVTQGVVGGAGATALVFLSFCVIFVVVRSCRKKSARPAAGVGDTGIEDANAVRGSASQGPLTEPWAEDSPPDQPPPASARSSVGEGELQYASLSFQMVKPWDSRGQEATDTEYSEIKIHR

| SMILES | Percent Effect [1] | Percent Effect [2] | Percent Effect [3] | Percent Effect [4] | Percent Effect (Trypanosoma cruzi) | Percent Effect [5] | Percent Effect [6] | Percent Effect (Homo sapiens) | Percent Effect [7] | Percent Effect [8] | Percent Effect [9] |
| --- | --- | --- | --- | --- | --- | --- | --- | --- | --- | --- | --- |
| O=C(Cc1ccccn1)N1CCc2nc(-c3cnccn3)nc(O)c2C1 | -2.77% | 12.2% | 8.84% | -3.28% | 0.593% | 3.48% | 12.6% | 9.22% | 4.3% | 9.09% | -9.74% |
| Cc1cccc(CN2CCc3c(nc(N4CCC(C)CC4)[nH]c3=O)C2)n1 | -4.27% | 4.05% | 14.3% | 2.26% | 4.15% | -0.696% | 5.3% | -12.8% | 8.6% | 14.3% | -8.43% |
| CC(CCc1ccccc1)NC(=O)Nc1cnn(CC(N)=O)c1 (stereo not given) | -2.21% | 16.5% | -2.88% | 2.1% | -1.74% | -4.52% | 17.8% | 8.25% | 3.12% | 20.2% | -26.2% |
| Cc1ccc(N(CC(=O)c2ccc(Br)cc2)C2=NCCCCC2)cc1 | -1.45% | -55.3% | 5.34% | 3.76% | 5.55% | -11.8% | 11% | 17.9% | 4.25% | -2.6% | -1.8% |
| COC[C@H]1CCC[C@]12CN(CCc1ccccc1)CCO2 | 0.0327% | 12% | 1.6% | 2.89% | -5.5% | -8.28% | 19.8% | 4.65% | 1.06% | 2.56% | -6.74% |
| O=C(c1ccccn1)N1CCn2cnc(COCC3CC3)c2C1 | -2.21% | 0% | 3.19% | 4.7% | -2.86% | 3.23% | 9.57% | -0.697% | -10.6% | -16.7% | -11% |
| Cc1ccc(C(=O)NCCS(C)(=O)=O)c(=O)[nH]1 | -3.94% | 16.2% | -7.64% | -5.87% | 4.88% | 10.4% | 16.1% | 7.03% | 9.9% | 15.8% | -5.72% |
| O=C(CN(Cc1cccnc1)CC1CCCO1)Nc1ccc(F)cc1 (stereo not given) | -3.61% | 2.74% | 1.19% | 0.415% | -2.35% | -1.82% | 10.3% | 5.96% | 0% | 0% | 0.815% |
| O=C(NCCCN1CCCCC1)c1ccc(-n2ccc3ccccc32)s1 | -0.638% | -23.4% | -0.0111% | -2.17% | 11.1% | -9.68% | 9.4% | 22.6% | -3.17% | 1.28% | 1.91% |
| Cc1cccc(NC(=O)[C@@H]2CCCN2CC(=O)N2CCCCCC2)n1 | -4.79% | 16% | -8.35% | 23.6% | 5.75% | 34.4% | 14.8% | -1.75% | 4.92% | 16.1% | -6.64% |
| Cc1cccc(CCC(=O)N2CCOCC2c2c(C)n[nH]c2C)c1 (stereo not given) | -3.35% | -5.48% | -2.62% | 6.45% | -3.33% | -2.73% | -2.84% | 9.04% | -3.23% | -7.5% | -2.99% |
| CN(c1ccc(C(=O)NCCCN2CCOCC2)c(Cl)c1)S(C)(=O)=O | -5.85% | 5.2% | -0.453% | 13.2% | 4.23% | -13.8% | 7.16% | -1.2% | 5.38% | 11.1% | -6.36% |
| Cn1cc(CN2C[C@@H]3CN(Cc4ccoc4)CCO[C@@H]3C2)cn1 | -1.93% | 7.79% | 7.44% | 0.861% | -2.07% | 7.1% | 1.57% | 10.9% | 0% | 16.7% | -4.4% |
| N#Cc1ccc(OCCOc2ccccc2C(=O)N2CCOCC2)cc1 | -0.304% | 7.79% | -1.44% | 10.7% | 1.28% | -11% | 12.8% | -19.7% | 4.3% | 13.6% | -2.37% |
| Cc1noc(NC(=O)c2ccc(Br)s2)n1 | 1.05% | -5.26% | 14.6% | -3.75% | -5.13% | 3.96% | 9.39% | 40.2% | -3.45% | 1.24% | 15.6% |
| Cn1ccnc1N1CCN(C(=O)Cc2ccc(F)cc2)CC1 | -3.69% | 13% | 5.01% | 3.61% | 2.86% | 0.645% | 17.6% | 14.3% | 6.35% | 11.5% | -9.3% |
| CC(C(=O)N1CCCN(c2ccc(C#N)cc2)CC1)n1ccnc1 (stereo not given) | -5.97% | 15.8% | -5.83% | -1.34% | 3.01% | 6.13% | 8.52% | -7.67% | 8.33% | 19.5% | -17.9% |
| Cc1cc(C(=O)N2CCc3ncc(CN4CCOCC4)n3CC2)no1 | -4.01% | 0% | 1.62% | 0.585% | 0.0978% | -15.6% | -3.51% | -3.46% | -3.24% | -5.13% | 8.28% |
| Cn1cc(CNCCOc2ccc(F)c(F)c2)c(-c2cccnc2)n1 | -6.54% | 5.41% | -6.5% | 20.6% | 1.47% | 0.744% | 5.41% | 7.57% | 4.3% | 8.64% | -3.29% |
| CCN(CC)S(=O)(=O)N1CCCC(c2cccc(C(=O)O)c2)C1 (stereo not given) | -3.72% | 16.2% | -6.67% | 19.8% | 6.56% | 0.952% | 10.9% | 5.56% | 6.88% | 17.1% | -5.44% |

Source: ChEMBL document CHEMBL3988442, “University of Dundee, Small-Polar-MMV Screening Library” (2021)
